Measurements from PMC5540273 (PLoS ONE, 2017).

These compounds were tested on ACVR1B. Conditions: concentration: 1 μM, replicates: in singlicate; n = 1.
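Further: KINOMEscan kinase panel screen.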

Q: How did the “%Inh” value turn out when `COc1ccc(NC(=O)c2ccoc2)cc1-c1ccc(C(=O)NCC2CC2)cc1` [GW810437] was run?
A: 4%

Q: How did the “%Inh” value turn out when `CC(=O)Nc1cn2nc(Oc3cccc(NC(=O)c4cccc(C(F)(F)F)c4)c3)ccc2n1` was run?
A: 0%

Q: How did the “%Inh” value turn out when `Cc1ccc(C)c(NC(=O)Nc2ccc(C)c(-c3ccc(C(=O)Nc4ccncc4)cc3)c2)c1` [GSK1398473] was run?
A: 0%

Q: For `CN(C)c1ncnc2nc[nH]c12` [SKF-31736], which “%Inh” value is on record?
A: 0%

Q: How did the “%Inh” value turn out when `Cc1ccc(O)cc1Nc1ccnc2cc(-c3ccc(CN4CCCCC4)o3)ccc12` [GW557777] was run?
A: 79%

Q: For `Cl.Cl.NCC(NC(=O)c1cc(-c2cccnc2)c(-c2ccnc3[nH]ccc23)s1)c1ccccc1` (centres unmarked) [GSK1323434], which “%Inh” value is on record?
A: 0%

Q: How did the “%Inh” value turn out when `CC(C)NCC(Cc1ccccc1)NC(=O)c1cc(Br)c(-c2ccnc3[nH]ccc23)s1.Cl.Cl` (centres unmarked) [GSK1383281] was run?
A: 0%

Q: For `COc1cccc(NC(=O)NCCNc2ccnc(Nc3ccc(F)cc3)n2)c1` [GSK1379879], which “%Inh” value is on record?
A: 0%

Q: With `Cc1cc(-c2ccnc(Nc3cccc(C#N)c3)n2)cc(C)c1O` [GSK1440913] as the compound, how does the “%Inh” value read?
A: 0%

Q: For `Cc1ccc(O)cc1Nc1ccnc2ccc(C(C)(C)C)cc12` [GW856805], which “%Inh” value is on record?
A: 24%

Q: How did the “%Inh” value turn out when `O=C(Nc1n[nH]c2nc(-c3ccccc3)ccc12)C1CC1` [SB-708999] was run?
A: 22%

Q: With `Cl.Cl.NC(CNC(=O)c1cc(Br)c(-c2ccnc3[nH]ccc23)s1)c1ccccc1` (centres unmarked) [GSK1322949] as the compound, how does the “%Inh” value read?
A: 0%

Q: `Cn1cc(-c2cnc(N)c3c(-c4ccc5c(c4)CCN5C(=O)Cc4ccccc4)csc23)cn1` [GSK2593074] was tested. Which “%Inh” value did it give?
A: 9%

Q: How did the “%Inh” value turn out when `O=C1NC(=O)C(c2ccccc2Cl)=C1Nc1cccc(Cl)c1` [SB-342409] was run?
A: 0%

Q: How did the “%Inh” value turn out when `COc1ccc(C2=C(Nc3cccc(O)c3)C(=O)NC2=O)cc1` [SB-390766] was run?
A: 0%

Q: For `CN(C)CCNS(=O)(=O)c1ccc(-c2ccnc3[nH]ccc23)cc1` [GSK977620], which “%Inh” value is on record?
A: 6%

Q: With `CC(C)c1nc(-c2cccc(NS(=O)(=O)c3c(F)cccc3F)c2)c(-c2ccnc(Nc3ccc(N4CCOCC4)nc3)n2)s1.Cl` [GSK1723980] as the compound, how does the “%Inh” value read?
A: 89%

Q: Which “%Inh” value does the source give for `CCn1cnc2c(NCc3ccccc3)ncnc21` [SKF-96418] here?
A: 0%

Q: `COC(=O)Nc1nc2cc(Oc3ccc(NC(=O)Nc4cccc(SC)c4)cc3)ccc2[nH]1.Cl` [GW697999] was tested. Which “%Inh” value did it give?
A: 0%

Q: With `O=C(Nc1n[nH]c2nc(-c3cccc(O)c3)ccc12)C1CC1` [SB-711805] as the compound, how does the “%Inh” value read?
A: 13%

Q: Which “%Inh” value does the source give for `CN(c1ccc(F)c(NC(=O)c2cccc(OC(C)(C)C#N)c2Cl)c1)c1ccc2nc(NC(=O)C3CC3)sc2n1` here?
A: 0%

Q: `Cc1nn2c(=O)cc(N3CCO[C@H](C)C3)nc2n1Cc1cccc(Cl)c1Cl` [GSK2373693] was tested. Which “%Inh” value did it give?
A: 22%

Q: For `Cl.O=C(Nc1ccc(Oc2ccc3[nH]c(NC(=O)c4ccco4)nc3c2)cc1)Nc1cc(C(F)(F)F)ccc1F` [GW683134], which “%Inh” value is on record?
A: 0%

Q: With `N#CC1(c2cccc(C(=O)Nc3cccc(Oc4ccc5nc(NC(=O)C6CC6)sc5n4)c3)c2)CC1` as the compound, how does the “%Inh” value read?
A: 0%

Q: For `COC(=O)Nc1nc2ccc(Oc3ccc(CC(=O)Nc4cc(C(F)(F)F)ccc4F)cc3)cc2[nH]1` [GW680903], which “%Inh” value is on record?
A: 0%

Q: For `O=C(Nc1n[nH]c2nc(-c3ccccc3O)ccc12)C1CC1` [SB-711880], which “%Inh” value is on record?
A: 0%

Q: `CNc1nccc(-c2ccc3c(N)n[nH]c3c2)n1` [GSK2206003] was tested. Which “%Inh” value did it give?
A: 10%

Q: How did the “%Inh” value turn out when `O=C(Nc1n[nH]c2cc(-c3cccs3)ccc12)C1CC1` [SB-731284] was run?
A: 0%

Q: Which “%Inh” value does the source give for `CC(C)(C)c1ccc(C(=O)Nc2cn3cc(-n4ccnc4)ccc3n2)cc1` here?
A: 7%

Q: With `Cc1ccc(Nc2ccnc(Nc3ccc(C)c(F)c3)n2)cc1O.Cl` [GW582868] as the compound, how does the “%Inh” value read?
A: 0%

Q: For `Fc1cc(Cl)ccc1Nc1ccnc2cc(-c3ccc(CN4CCOCC4)o3)ccc12` [GW560109], which “%Inh” value is on record?
A: 0%

Q: Which “%Inh” value does the source give for `Nc1cccc(-c2ccc3c(N)n[nH]c3c2)c1` [GSK2193613] here?
A: 0%

Q: For `Nc1ncnc2scc(-c3ccc(NC(=O)Cc4cc(F)ccc4F)cc3)c12.O=C(O)C(F)(F)F` [SB-731254-M], which “%Inh” value is on record?
A: 14%

Q: `COc1cccc(-c2nc(-c3ccccc3)[nH]c2-c2ccncc2)c1` [SB-610250] was tested. Which “%Inh” value did it give?
A: 0%

Q: How did the “%Inh” value turn out when `Cc1cccc(Nc2nc(NCCN)ncc2C(N)=O)c1` [GSK1292139] was run?
A: 0%

Q: Which “%Inh” value does the source give for `CN1CCN(Cc2ccc(NC(=O)Nc3ccc(N(C)c4ccnc(Nc5ccc(CS(C)(=O)=O)cc5)n4)cc3)cc2)CC1.Cl` [GW827654] here?
A: 0%

Q: `CN(c1ccc(NC(=O)Nc2cccc(Cl)c2)cc1)c1ccnc(N)n1.Cl` [GW830707] was tested. Which “%Inh” value did it give?
A: 4%

The compounds below were run on ACVR1. Conditions: concentration: 1 μM, replicates: in singlicate; n = 1.

Q: Which “%Inh” value does the source give for `COc1ccc(NC(=O)c2ccoc2)cc1-c1ccc(C(=O)NCC2CC2)cc1` [GW810437] here?
A: 0%

Q: How did the “%Inh” value turn out when `CC(=O)Nc1cn2nc(Oc3cccc(NC(=O)c4cccc(C(F)(F)F)c4)c3)ccc2n1` was run?
A: 0%

Q: Which “%Inh” value does the source give for `Cc1ccc(C)c(NC(=O)Nc2ccc(C)c(-c3ccc(C(=O)Nc4ccncc4)cc3)c2)c1` [GSK1398473] here?
A: 18%

Q: Which “%Inh” value does the source give for `CN(C)c1ncnc2nc[nH]c12` [SKF-31736] here?
A: 1%

Q: With `Cc1ccc(O)cc1Nc1ccnc2cc(-c3ccc(CN4CCCCC4)o3)ccc12` [GW557777] as the compound, how does the “%Inh” value read?
A: 99.4%

Q: `Cl.Cl.NCC(NC(=O)c1cc(-c2cccnc2)c(-c2ccnc3[nH]ccc23)s1)c1ccccc1` (centres unmarked) [GSK1323434] was tested. Which “%Inh” value did it give?
A: 19%

Q: `CC(C)NCC(Cc1ccccc1)NC(=O)c1cc(Br)c(-c2ccnc3[nH]ccc23)s1.Cl.Cl` (centres unmarked) [GSK1383281] was tested. Which “%Inh” value did it give?
A: 0%

Q: `COc1cccc(NC(=O)NCCNc2ccnc(Nc3ccc(F)cc3)n2)c1` [GSK1379879] was tested. Which “%Inh” value did it give?
A: 0%

Q: How did the “%Inh” value turn out when `Cc1cc(-c2ccnc(Nc3cccc(C#N)c3)n2)cc(C)c1O` [GSK1440913] was run?
A: 96.5%

Q: `Cc1ccc(O)cc1Nc1ccnc2ccc(C(C)(C)C)cc12` [GW856805] was tested. Which “%Inh” value did it give?
A: 24%

Q: With `O=C(Nc1n[nH]c2nc(-c3ccccc3)ccc12)C1CC1` [SB-708999] as the compound, how does the “%Inh” value read?
A: 6%

Q: For `Cl.Cl.NC(CNC(=O)c1cc(Br)c(-c2ccnc3[nH]ccc23)s1)c1ccccc1` (centres unmarked) [GSK1322949], which “%Inh” value is on record?
A: 38%

Q: How did the “%Inh” value turn out when `Cn1cc(-c2cnc(N)c3c(-c4ccc5c(c4)CCN5C(=O)Cc4ccccc4)csc23)cn1` [GSK2593074] was run?
A: 7%

Q: For `O=C1NC(=O)C(c2ccccc2Cl)=C1Nc1cccc(Cl)c1` [SB-342409], which “%Inh” value is on record?
A: 12%

Q: With `COc1ccc(C2=C(Nc3cccc(O)c3)C(=O)NC2=O)cc1` [SB-390766] as the compound, how does the “%Inh” value read?
A: 0%

Q: How did the “%Inh” value turn out when `CN(C)CCNS(=O)(=O)c1ccc(-c2ccnc3[nH]ccc23)cc1` [GSK977620] was run?
A: 0%

Q: How did the “%Inh” value turn out when `CC(C)c1nc(-c2cccc(NS(=O)(=O)c3c(F)cccc3F)c2)c(-c2ccnc(Nc3ccc(N4CCOCC4)nc3)n2)s1.Cl` [GSK1723980] was run?
A: 95.9%

Q: For `CCn1cnc2c(NCc3ccccc3)ncnc21` [SKF-96418], which “%Inh” value is on record?
A: 0%

Q: `COC(=O)Nc1nc2cc(Oc3ccc(NC(=O)Nc4cccc(SC)c4)cc3)ccc2[nH]1.Cl` [GW697999] was tested. Which “%Inh” value did it give?
A: 0%

Q: How did the “%Inh” value turn out when `O=C(Nc1n[nH]c2nc(-c3cccc(O)c3)ccc12)C1CC1` [SB-711805] was run?
A: 32%

Q: With `CN(c1ccc(F)c(NC(=O)c2cccc(OC(C)(C)C#N)c2Cl)c1)c1ccc2nc(NC(=O)C3CC3)sc2n1` as the compound, how does the “%Inh” value read?
A: 0%

Q: For `Cc1nn2c(=O)cc(N3CCO[C@H](C)C3)nc2n1Cc1cccc(Cl)c1Cl` [GSK2373693], which “%Inh” value is on record?
A: 0%

Q: Which “%Inh” value does the source give for `Cl.O=C(Nc1ccc(Oc2ccc3[nH]c(NC(=O)c4ccco4)nc3c2)cc1)Nc1cc(C(F)(F)F)ccc1F` [GW683134] here?
A: 0%

Q: Which “%Inh” value does the source give for `N#CC1(c2cccc(C(=O)Nc3cccc(Oc4ccc5nc(NC(=O)C6CC6)sc5n4)c3)c2)CC1` here?
A: 0%

Q: With `COC(=O)Nc1nc2ccc(Oc3ccc(CC(=O)Nc4cc(C(F)(F)F)ccc4F)cc3)cc2[nH]1` [GW680903] as the compound, how does the “%Inh” value read?
A: 9%

Q: `O=C(Nc1n[nH]c2nc(-c3ccccc3O)ccc12)C1CC1` [SB-711880] was tested. Which “%Inh” value did it give?
A: 0%

Q: With `CNc1nccc(-c2ccc3c(N)n[nH]c3c2)n1` [GSK2206003] as the compound, how does the “%Inh” value read?
A: 7%

Q: For `O=C(Nc1n[nH]c2cc(-c3cccs3)ccc12)C1CC1` [SB-731284], which “%Inh” value is on record?
A: 0%

Q: With `CC(C)(C)c1ccc(C(=O)Nc2cn3cc(-n4ccnc4)ccc3n2)cc1` as the compound, how does the “%Inh” value read?
A: 0%

Q: With `Cc1ccc(Nc2ccnc(Nc3ccc(C)c(F)c3)n2)cc1O.Cl` [GW582868] as the compound, how does the “%Inh” value read?
A: 88%

Q: How did the “%Inh” value turn out when `Fc1cc(Cl)ccc1Nc1ccnc2cc(-c3ccc(CN4CCOCC4)o3)ccc12` [GW560109] was run?
A: 86%

Q: Which “%Inh” value does the source give for `Nc1cccc(-c2ccc3c(N)n[nH]c3c2)c1` [GSK2193613] here?
A: 11%

Q: `Nc1ncnc2scc(-c3ccc(NC(=O)Cc4cc(F)ccc4F)cc3)c12.O=C(O)C(F)(F)F` [SB-731254-M] was tested. Which “%Inh” value did it give?
A: 0%

Q: With `COc1cccc(-c2nc(-c3ccccc3)[nH]c2-c2ccncc2)c1` [SB-610250] as the compound, how does the “%Inh” value read?
A: 24%

Q: Which “%Inh” value does the source give for `Cc1cccc(Nc2nc(NCCN)ncc2C(N)=O)c1` [GSK1292139] here?
A: 0%

Q: For `CN1CCN(Cc2ccc(NC(=O)Nc3ccc(N(C)c4ccnc(Nc5ccc(CS(C)(=O)=O)cc5)n4)cc3)cc2)CC1.Cl` [GW827654], which “%Inh” value is on record?
A: 58%

Q: Which “%Inh” value does the source give for `CN(c1ccc(NC(=O)Nc2cccc(Cl)c2)cc1)c1ccnc(N)n1.Cl` [GW830707] here?
A: 0%
